# Source: PubChem BioAssay
# Sampled rows, rich in hits. Any-hit rate of the full collection: about 8.7%.
# G9a inh: inhibitors of human histone lysine methyltransferase G9a | Potency, µM (doses to about 102 µM), without a hit: top-dose activity, negative = inhibition, actives largely listed as inhibitors | 8.8% of 350,000 active | Q96KQ7 | G9a H3K9 monomethylation, AlphaScreen, 2 h; note: % is set by controls: 0 for no effect and ±100 for the full control effect; nearly all actives have a fitted effect of over 75% in size
#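 AlphaScreen detection with an anti-monomethyl H3K9 antibody quantified product after a 2 h room-temperature reaction containing 500 nM biotinylated H3K9 peptide, 20 µM SAM and 20 nM enzyme, which had been preincubated 15 min with compound.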
# 12-LOX inh: ALOX12 (human) lipoxygenase inhibition; P18054; purified 12hLO, xylenol orange hydroperoxide absorbance; Potency, µM (titrated, usually from 108 µM), inactives show at the top dose activity change, negative = inhibition, hits mostly inhibitors; 1.1% of 580,000 active; note: % is set by controls: 0 for no effect and ±100 for the full control effect
#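 Purified human 12hLO at 150 nM in 25 mM Hepes, 0.01% Triton X-100, pH 7.0, preincubated 15 min at room temperature with compound. Reaction started with 40 uM arachidonic acid, 30 min at room temperature. Hydroperoxide measured by Fe-xylenol orange, 573/405 nm absorbance ratio.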
# JMJD2A Tudor: JMJD2A Tudor domain (human) inhibition; AlphaScreen JMJD2A-Tudor / H3K4me3 peptide binding; 4.4% of 390,000 active; O75164; Potency, µM (highest dose often 114 µM), inactives show top-dose activity change, negative = inhibition, usual class: inhibitors; AID 504339; note: % is set by controls: 0 for no effect and ±100 for the full control effect; nearly all actives have a fitted effect of over 50% in size
# BAZ2B inh: blocks human BAZ2B | Q9UIF8 | AlphaScreen BAZ2B-H3K14Ac peptide displacement | AID 504333 | Potency, µM (titrated, usually from 114 µM), without a hit: at the highest dose activity change, negative = inhibition, usual class: inhibitors | 4.4% of 360,000 active; note: % is set by controls: 0 for no effect and ±100 for the full control effect; nearly all actives have a fitted effect of over 60% in size
# Target sequence (Q9UIF8 whole entry, looked up): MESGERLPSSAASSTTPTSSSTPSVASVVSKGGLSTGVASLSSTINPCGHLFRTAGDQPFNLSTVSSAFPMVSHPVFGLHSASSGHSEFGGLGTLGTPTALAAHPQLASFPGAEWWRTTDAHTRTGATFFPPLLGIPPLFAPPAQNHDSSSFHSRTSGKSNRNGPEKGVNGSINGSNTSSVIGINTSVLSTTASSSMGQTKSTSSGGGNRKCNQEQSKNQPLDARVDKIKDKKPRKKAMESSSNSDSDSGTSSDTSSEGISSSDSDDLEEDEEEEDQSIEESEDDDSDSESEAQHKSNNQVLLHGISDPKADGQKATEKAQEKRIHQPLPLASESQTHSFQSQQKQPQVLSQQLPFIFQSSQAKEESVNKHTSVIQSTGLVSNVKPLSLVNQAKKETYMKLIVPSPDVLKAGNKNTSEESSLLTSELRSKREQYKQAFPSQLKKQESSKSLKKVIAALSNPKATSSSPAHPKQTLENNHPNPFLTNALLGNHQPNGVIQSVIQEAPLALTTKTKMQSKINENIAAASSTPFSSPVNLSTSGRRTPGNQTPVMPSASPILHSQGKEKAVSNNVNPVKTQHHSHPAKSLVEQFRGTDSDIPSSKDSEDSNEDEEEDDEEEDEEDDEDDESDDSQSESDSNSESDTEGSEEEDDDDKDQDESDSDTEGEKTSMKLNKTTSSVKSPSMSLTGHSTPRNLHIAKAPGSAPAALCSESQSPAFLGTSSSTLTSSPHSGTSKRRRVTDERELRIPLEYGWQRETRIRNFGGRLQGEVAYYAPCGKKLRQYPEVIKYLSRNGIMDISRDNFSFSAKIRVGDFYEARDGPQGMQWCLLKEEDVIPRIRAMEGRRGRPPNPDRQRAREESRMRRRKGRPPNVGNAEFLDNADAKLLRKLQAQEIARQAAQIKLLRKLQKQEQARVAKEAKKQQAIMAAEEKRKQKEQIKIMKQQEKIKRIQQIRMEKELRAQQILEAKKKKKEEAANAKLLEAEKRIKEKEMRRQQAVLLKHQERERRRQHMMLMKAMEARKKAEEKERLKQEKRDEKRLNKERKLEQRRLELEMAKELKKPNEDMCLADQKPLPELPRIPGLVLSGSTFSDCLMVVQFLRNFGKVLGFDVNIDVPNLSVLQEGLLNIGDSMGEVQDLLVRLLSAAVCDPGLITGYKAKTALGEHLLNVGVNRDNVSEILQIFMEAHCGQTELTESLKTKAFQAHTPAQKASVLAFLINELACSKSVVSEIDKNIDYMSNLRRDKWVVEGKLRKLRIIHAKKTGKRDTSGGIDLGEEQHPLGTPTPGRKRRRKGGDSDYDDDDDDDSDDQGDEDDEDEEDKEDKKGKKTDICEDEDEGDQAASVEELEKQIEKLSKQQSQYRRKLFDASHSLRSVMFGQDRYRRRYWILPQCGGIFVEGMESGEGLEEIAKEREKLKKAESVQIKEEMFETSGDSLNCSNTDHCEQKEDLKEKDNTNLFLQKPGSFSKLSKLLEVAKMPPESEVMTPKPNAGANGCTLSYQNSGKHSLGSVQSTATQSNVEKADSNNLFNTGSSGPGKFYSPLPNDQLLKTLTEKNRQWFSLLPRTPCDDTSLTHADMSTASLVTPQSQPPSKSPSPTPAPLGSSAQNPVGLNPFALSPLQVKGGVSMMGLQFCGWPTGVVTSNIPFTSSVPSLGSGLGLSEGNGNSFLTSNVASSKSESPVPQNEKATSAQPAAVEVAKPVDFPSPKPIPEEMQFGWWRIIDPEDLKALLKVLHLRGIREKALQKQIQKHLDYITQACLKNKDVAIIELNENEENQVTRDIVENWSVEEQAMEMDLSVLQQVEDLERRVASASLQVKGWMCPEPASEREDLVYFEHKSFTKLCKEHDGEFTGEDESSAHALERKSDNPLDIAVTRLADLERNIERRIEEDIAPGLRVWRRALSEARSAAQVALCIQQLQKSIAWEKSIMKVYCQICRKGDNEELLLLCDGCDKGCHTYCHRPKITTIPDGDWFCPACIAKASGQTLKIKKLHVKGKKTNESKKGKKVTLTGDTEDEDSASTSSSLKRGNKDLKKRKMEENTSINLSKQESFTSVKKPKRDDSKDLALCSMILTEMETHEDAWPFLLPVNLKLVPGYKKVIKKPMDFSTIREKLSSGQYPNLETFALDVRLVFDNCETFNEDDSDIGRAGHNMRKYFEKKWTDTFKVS
#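 In this displacement format the biotinylated H3(5-23) peptide acetylated at Lys14 serves as ligand at 50 nM, with BAZ2B at 50 nM in PBS pH 7.4 containing 0.01% Tween-20. Donor and acceptor beads are 10 ug/mL final.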
# HP1b chromo inh: inhibitors of HP1-beta chromodomain binding to methylated histone tails; P83916; AlphaScreen HP1-beta / biotin-H3K9me3 peptide binding; Potency, µM (highest dose often 114 µM), without a hit: at the top dose activity change, negative = inhibition, actives largely listed as inhibitors; 0.56% of 390,000 active; AID 540317; note: nearly all actives have a fitted effect of over 70% in size
#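 Compound inhibition of the preformed complex between 50 nM HP1-beta and 50 nM biotinylated H3K9me3 peptide was read by AlphaScreen. Buffer was PBS pH 7.4 with 0.01% Tween-20. Incubations ran 30 min at room temperature, with 10 ug/mL donor/acceptor beads.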
# Sfp PPTase inh: inhibitors of Bacillus subtilis Sfp phosphopantetheinyl transferase | Q9F4F7 | Biochemical Sfp PPTase activity, qHTS | Potency, µM, for inactives: largest response in the series, negative = inhibition, usual class: inhibitors | 3.5% of 310,000 active | AID 1490;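 note: the enzyme is Sfp with the accession as filed and its product quenches rhodamine fluorescence; 0% = enzyme reaction without inhibitor and -100% = no enzyme wells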
#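 Compounds were incubated with enzyme (final 15 nM) for 15 min at room temperature before substrate addition started the reaction. Fluorescence at 525 nm excitation, 598 nm emission was recorded immediately and after 30 minutes.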
# * hit, by the source's call; i = inactive; u = inconclusive; x = not tested or not shown; ! = a repeat was not active; [ ] = another dose, or the depositor's remark. Calls come from the whole dose curve; as a rule, active = well fitted curve in the direction sought with a large enough effect; inconclusive = small, poorly fitted or top-dose-only effect, or another doubt; inactive = no such curve, though single readings can be large; an effect the other way counts as inactive or inconclusive. Potency is the fitted concentration of half-maximal effect.
SMILES,G9a inh,12-LOX inh,JMJD2A Tudor,BAZ2B inh,HP1b chromo inh,Sfp PPTase inh
CC(C)n1ncc2c(C(=O)Nc3ccc(F)cc3)c3c(nc21)CCC3,x,-9%,x,x,x,x
CCN1/C(=C/c2cc[n+](C)cc2)C=Cc2cc(C)ccc21,2.2µM*,u,u,u,u,u
CCCCn1c(CCC)nc([N+](=O)[O-])c1Sc1ccc(Cl)cn1,14µM*,-14%,-22%,-20%,4%,-5%
CCNC(=O)N(C1CC1)C1CCOC2(CCN(C(=O)COc3ccc(F)cc3)CC2)C1 (stereo not drawn),x,11%,x,x,x,x
O=C(Oc1cccc([N+](=O)[O-])c1)c1ccc2c(=O)n3c(nc2c1)CCC3,7%[12.7 µM],0%,u,50µM*,-11%,x
O=C(Nc1ncn(Cc2cccc(F)c2)n1)c1cc(S(=O)(=O)N2CCCC2)c(Cl)cc1Cl,x,9%,x,x,x,x
Oc1ccc(CNc2ccc(F)cc2)c2cccnc12,1.6µM*,u,56µM*,25µM*,-25%,8%
CCCCN(C(=O)Cn1nnc2ccccc21)C(C(=O)NCc1ccco1)c1ccncc1 (stereo not drawn),u,1%,-17%,-2%,41%,50µM*
COc1nc(C(=O)NCC(=O)NC(C)(C)C)cc2ccccc12,x,41%,x,x,x,x
Cc1ccc2c(Cl)cc(Cl)c(OCC(=O)NC(=O)NCc3ccco3)c2n1,3%[59 µM],0%,u,x,12%,-15%
COc1ccc(C(=O)N2CC(c3nnc(-c4ccncc4)o3)C3(CCOCC3)C2)cc1 (stereo not drawn),x,66%,x,x,x,x
c1ccc(-c2ccc(SCc3cccnc3)nn2)nc1,11%,u,u,3.2µM*,13%,-19%
O=C1c2ccccc2-c2onc3c(Oc4ccccc4)cc(O)c1c23,u,x,x,35µM*,x,-12%
Cc1ccc(-c2nnc(C3CN(C(=O)c4ccnn4C)CC34CCOCC4)o2)cc1 (stereo not drawn),x,32%,x,x,x,x
COc1cc(C(=S)N2CCCC2)ccc1OS(=O)(=O)c1ccc(NC(C)=O)cc1,u,1%,-22%,10%,44%,1%
C/C(=N\NC(=O)c1cccc(N/N=C(\C)c2cc(O)ccc2O)c1)c1cc(O)ccc1O,u,-16%,13µM*,11µM*,u,8%
CCC1Nc2ncnc(N3CCN(c4ccccc4)CC3)c2N(Cc2ccc(C)cc2)C1=O (stereo not drawn),u,u,56µM*,u,-3%,x
CCCN1CCC(N(C)C(=O)c2ccc(N(C)C)c(F)c2)CC1,x,-30%,x,x,x,x
O=C(C1CC1)N1CCC(c2nn(-c3ccccc3)c(=O)[nH]2)CC1,x,-28%[176 µM],x,x,x,x
Cc1cc(N2CCN(C)CC2)ccc1NC(=O)c1c2c(nc3ccccc13)CCN(Cc1ccccc1)C2,35µM*,x,u,u,-14%,5%
CC(C)(C)c1nnc2sc(SCCN3C(=O)c4ccccc4C3=O)nn2c1=O,-2%,-23%,-9%,-3%,35%,-7%
N#Cc1cccc(N=Cc2c(O)ccc3ccccc23)c1,1.4µM*,-13%,35µM*,-3%,-25%,-3%
COc1ccc(C)cc1N(C(=O)c1ccccc1)c1nc2ccccc2s1,-12%[59 µM],-4%,0%,5%,36%,4%
O=C(Nc1ccc(Br)cc1Cl)c1cc(-c2ccco2)on1,x,-11%,x,x,x,x
COCCCNC(=O)c1cc(S(=O)(=O)N2CCOCC2)ccc1SCc1cccc(OC)c1OC,32µM*,-5%,-3%,5%,16%,50µM*
SMILES,G9a inh,12-LOX inh,JMJD2A Tudor,BAZ2B inh,HP1b chromo inh,Sfp PPTase inh
O=C(Nc1cccc2c1CCCC2)c1cnc(Cl)c(Cl)c1,x,-21%,x,x,x,x
CCc1ccc(C2c3c(oc4cc(C)c(C)cc4c3=O)C(=O)N2c2nc(C)c(C(=O)OC)s2)cc1 (stereo not drawn),-4%[59 µM],-6%,-14%,u,45%,x
CCOC(=O)C1CCN(c2cc3c(cc2NC(=O)c2ccccc2F)n(C)c(=O)n3C)CC1,8%[0.0925 µM],0%,-23%,50µM*,12%,-7%
O=C(NNc1nc2cc3c(cc2s1)OCO3)c1cccc(F)c1,8.9µM*,1%[57.4 µM],-15%,-5%,32%,28µM*
COc1ccc(NC2=Nc3cccc4cccc2c34)cc1,u,-11%,45µM*,35µM*,u,-20%
Fc1ccc(OCCOCCN2CCCC2)cc1,x,-45%,6.3µM*,x,u,x
O=C(NCCCNC(=O)C1CC1)C1CC1,x,18%,x,x,x,x
Cc1ccc(NNC(=O)CCc2ccccc2)c(C)c1,32µM*,u,2%,-5%,29%,-1%
O=C(NCCc1ccc(Cl)cc1)c1cnc2n(c1=O)CCS2,45µM*,-3%[57.4 µM],-21%,11%,23%,7%
CCN1CCN(Cc2c(C(=O)N/N=C(\C)c3ccc(Cl)cc3)nnn2-c2nonc2N)CC1,28µM*,u,-27%,u,36%,-1%
CC(C)NC[C@@H](O)c1ccc(NS(C)(=O)=O)cc1,x,14%,x,x,x,x
Cc1occc1C(=O)N/N=C/c1c(O)ccc2ccccc12,44%,-14%,-18%,19%,38%,8%
COc1ccc([C@H]2/C=C\CN(Cc3ccc(N(C)C)cc3)[C@@H](C)C(=O)N2Cc2ccc(F)cc2)cc1,x,-2%,18µM*,x,u,x
Cc1cc(C(=O)COC(=O)Cc2c(F)cccc2Cl)c(C)n1C,x,12%,x,x,x,x
CC(C)c1nnc(C2CN(C(=O)COc3ccc(Cl)cc3)CC23CCOCC3)o1 (stereo not drawn),x,38%,x,x,x,x
Cc1nc(SC2C=CS(=O)(=O)C2)n[nH]1 (stereo not drawn),50µM*,u,56µM*,u,8%,7%
C=CCn1c(=O)[nH]c2nc3cc(N=CN(C)C)c(C)cc3nc2c1=O,u,u,2%,1%,37%,50µM*
Cc1noc(-c2cn(C3CCN(C(=O)c4ccco4)CC3)nn2)n1,x,-7%,x,x,x,x
CC(C)c1c(Cl)c(O)c(-c2ccccc2)c(=O)n1-c1ccc(F)cc1,45µM*,u,20µM*,-11%,-15%,u
Cc1cc2cccc(C(=O)N[C@H]3CCOC[C@H]3C3CCOCC3)c2o1,x,-2%,x,x,x,x
CCOC(=O)C1CCC(CNCc2ccccc2C)CC1 (stereo not drawn),50µM*,-5%,-5%,0%,2%,5%
